The source made the active and inactive calls.

From PubChem BioAssay come the findings set out here.

A short description of the assay: PSAC antagonists in infected red cells, primary screen, cell-based, P. falciparum Indochina, OD700, 18 h (AID 1157). The note with it: P. falciparum Indochina infected erythrocytes, osmotic lysis OD700, 18 h; higher = more signal, called active from +8 up or from −8 down.
`CON=C(C)CCC(=O)OC[C@H]1O[C@H](C#Cc2ccccc2)C=C[C@@H]1Oc1ccc(C)cc1`: the z-score is 0.073 (inactive).
For the compound `CC(C)(C)N1C(=O)[C@H]2[C@H]3[C@H](O)[C@H](O)CC(=NOC[C@@H](O)COCc4ccco4)[C@@H]3CC[C@H]2C1=O`, the z-score is -0.261 (inactive).
Regarding `CO[C@@H]1[C@H](O)CO[C@H]1C=Cc1ccccc1`, the z-score is -0.0932 (inactive).
The same measure for `CCN1C(=O)[C@H]2[C@H]3[C@H](O)[C@H](O)CC(=NOCC[C@@H]4C=C[C@H](OC(C)=O)[C@@H](COC(C)=O)O4)[C@@H]3CC[C@H]2C1=O`: 0.44 (inactive); for `CO[C@@H](C1CCCCC1)[C@@H](C)[C@H](OCc1cccc(Br)c1)[C@@H](C)CO`: 0.957 (inactive).
Turning to `CCOC(=O)CCN1C(=O)[C@H]2[C@H]3[C@H](O)[C@H](O)CC(=NOCC(C)C)[C@@H]3CC[C@H]2C1=O`, the z-score was 0.134 (inactive).
In the case of `CCOC(=O)CCN1C(=O)[C@H]2[C@H]3[C@H](O)[C@H](O)CC(=NO[C@@H]4O[C@H](CO)[C@@H](O)[C@H](O)[C@H]4O)[C@@H]3CC[C@H]2C1=O`, the z-score was 0.82 (inactive).
Turning to `CO[C@H]1COC(=O)CC=C[C@@H](C)COC(=O)[C@H]2CCCN2C(=O)CC=C[C@H]1C`, the z-score was 0.0572 (inactive).
The same measure for `CCOC(=O)[C@H](Cc1ccccc1)NC(=O)CCC1CC(OC(=O)NCc2cccc3ccccc23)CC2(CCCC(COC(=O)NCCc3ccccc3OC)O2)O1` (stereo partly specified): 0.0286 (inactive).
For `Cc1ccc(S(=O)(=O)N[C@@H]2COC(=O)CC=C[C@@H](C)[C@H](NS(=O)(=O)c3ccc(C)cc3)COC(=O)[C@H](C)NC(=O)CC=C[C@H]2C)cc1`, the z-score is 0.106 (inactive).
As for `CCN1C(=O)[C@H]2[C@H]3[C@H](O)[C@H](O)CC(=NOCC=C(C)CCC=C(C)C)[C@@H]3CC[C@H]2C1=O`, the z-score was 0.134 (inactive).
As for `O=C1[C@H]2[C@H]3[C@H](O)[C@H](O)CC(=NOC[C@@H](O)COCc4ccco4)[C@@H]3CC[C@H]2C(=O)N1Cc1ccccc1`, the z-score is 1.21 (inactive).
Turning to `O=C1[C@H]2CCn3c(=O)n(-c4ccccc4)c(=O)n3[C@H]2[C@H](O)[C@@H]2O[C@H]12`, the z-score is 0.304 (inactive).
With `CON=C[C@@H](OC)[C@H](C)C=CCC(=O)OC`, the z-score was 0.22 (inactive).
With `CC(C)=CCCC(C)=CCON=C1C[C@@H](O)[C@@H](O)[C@@H]2[C@@H]3C(=O)N(Cc4ccc5c(c4)OCO5)C(=O)[C@@H]3CC[C@@H]12`, the z-score is 1.46 (inactive).
The same measure for `CC(=O)OC[C@H]1O[C@H](CC=NO[C@@H](C)c2cc(-c3c(C)cc(C)cc3C)no2)C=C[C@@H]1OC(C)=O`: 0.343 (inactive); for `COc1ccc(-c2cnnc(CCCn3ccnc3-c3ccccc3)n2)cc1`: 0.982 (inactive); for `O=C1C2=CC[C@H]3C(=O)N(c4ccc(F)cc4F)C(=O)[C@H]3[C@H]2[C@H](O)[C@@H]2O[C@H]12`: -0.0627 (inactive).
The same measure for `COC(=O)CC=C[C@@H](C)[C@@H](C=NOC[C@@H](O)COCc1ccco1)OC`: 0.145 (inactive).
Regarding `COC(=O)[C@H](C)NC(=O)CCC1CC(OC(=O)NCc2cccc3ccccc23)CC2(CCCC(COC(=O)NCCCN3CCCC3=O)O2)O1` (stereo partly specified), the z-score was 0.246 (inactive).
The same measure for `CCOC(=O)[C@H](CC(C)C)NC(=O)CCC1CC(OC(=O)NCc2ccc3c(c2)OCO3)CC2(CCCC(COC(=O)NCCc3ccccc3OC)O2)O1` (stereo partly specified): -0.143 (inactive); for `CO[C@@H](C(C)C)[C@@H](C)C1OC(=O)CC1O` (stereo partly specified): -0.121 (inactive).
Consider `Cc1ccc(C(C)C)n1C(=O)OC(C)(C)C`, for which the z-score is -1.53 (inactive).
Take `CCOC(=O)[C@H](Cc1ccccc1)NC(=O)CCC1CC(OC(=O)NCc2ccc3c(c2)OCO3)CC2(CCCC(COC(=O)NCCOc3ccccc3)O2)O1` (stereo partly specified): the z-score is 0.0514 (inactive).
As for `CSCC[C@@H]1NC(=O)CC=C[C@@H](C)COC(=O)[C@H](C)COC1=O`, the z-score is -1.58 (inactive).
As for `CO[C@H]1COC(=O)CCC[C@H](C)[C@@H](OC)COC(=O)CC=C[C@@H]1C`, the z-score is -2.45 (inactive).
The same measure for `CC(C)[C@@H](OCc1ccccc1)[C@H](C)C=NO[C@@H](C)c1cn([C@H](CO)Cc2ccccc2)nn1`: 0.245 (inactive).
Regarding `CCN1C(=O)[C@H]2[C@@H]3C(=CC[C@H]2C1=O)C(=O)[C@H]1O[C@H]1[C@H]3O`, the z-score is 0.282 (inactive).
With `CC(C)=CCCC(C)=CCON=C1C[C@@H](O)[C@@H](O)[C@@H]2[C@@H]3C(=O)N(C4CCCCC4)C(=O)[C@@H]3CC[C@H]12`, the z-score was 0.645 (inactive).
In the case of `C=CC[C@@H]1C=C[C@H](ON=C[C@@H](NS(=O)(=O)c2ccc(C)cc2)[C@H](C)C=CCC(=O)OC)[C@@H](CO)O1`, the z-score is 0.343 (inactive).
Take `COC(=O)[C@H](C)NC(=O)CCC1CC(OC(=O)NCCc2ccc(F)cc2)CC2(CCCC(COC(=O)NCCOc3ccccc3)O2)O1` (stereo partly specified): the z-score was 0.199 (inactive).
For `CO[C@@H]1COC(=O)[C@H](COCc2ccccc2)NC(=O)CC=C[C@@H](C)[C@H](OC)COC(=O)[C@@H](C)NC(=O)CC=C[C@H]1C`, the z-score was 0.131 (inactive).
On to `CC(CCC(=O)OC[C@H]1O[C@H](C#Cc2ccccc2)C=C[C@@H]1Oc1ccc(C)cc1)=NOC[C@@H](C)[C@H](OCc1ccccc1)C(C)C`, for which the z-score was 0.392 (inactive).
On to `COC(=O)[C@H](C)NC(=O)CC=C[C@@H](C)[C@@H]1C=C[C@H](O)[C@@H](CO)O1`, for which the z-score was 0.0748 (inactive).
`C=CC[C@@H]1C=C[C@H](ON=C(C)CCN2CCCc3nc(C)c(C)cc32)[C@@H](CO)O1`: the z-score was 0.562 (inactive).
As for `O=C1C=C[C@@H](O)[C@@H]2[C@@H]3C(=O)N(Cc4ccccc4)C(=O)[C@@H]3CC[C@@H]12`, the z-score is -0.0165 (inactive).
